GALR2 blocker: GALR2 antagonists in receptor-expressing cells, primary screen | Galanin receptor type 2 (Homo sapiens), O43603 | antagonist mode | inhibition, % at 4 µM | hit rate 0.39% among 140,000 | AID 828, 2007; in the data active means inhibition above about 27%;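 further: cells stimulated with galanin 1-16 at roughly its EC80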
GALR2 agonist: GALR2 receptor agonists, primary screen, cell-based. hit rate 0.48% among 140,000. activation, % (concentration not given with the values). Galanin receptor type 2 (Homo sapiens), O43603. GALR2-expressing cells, agonist activation read-out. AID 803, 2007; in the data active means activation above about 5%, passing the limit was not always enough
S1P3 antagonist: S1P3 receptor antagonists, primary screen, cell-based | CHO S1P3 NFAT-BLA reporter, FRET fluorescence, antagonist mode | inhibition, % at 4.98 µM | hit rate 0.27% among 170,000 | AID 485, 2006;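 active means inhibition above the plate cutoff, the mean inhibition of test wells on that plate plus 3 SD, cut at about 28% in these data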;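 further: cells challenged with S1P at its EC80 of 0.8 µM; blue over green emission ratio from cleaved BLA substrate after 4 h stimulation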
Target sequence (Q99500 whole entry, looked up): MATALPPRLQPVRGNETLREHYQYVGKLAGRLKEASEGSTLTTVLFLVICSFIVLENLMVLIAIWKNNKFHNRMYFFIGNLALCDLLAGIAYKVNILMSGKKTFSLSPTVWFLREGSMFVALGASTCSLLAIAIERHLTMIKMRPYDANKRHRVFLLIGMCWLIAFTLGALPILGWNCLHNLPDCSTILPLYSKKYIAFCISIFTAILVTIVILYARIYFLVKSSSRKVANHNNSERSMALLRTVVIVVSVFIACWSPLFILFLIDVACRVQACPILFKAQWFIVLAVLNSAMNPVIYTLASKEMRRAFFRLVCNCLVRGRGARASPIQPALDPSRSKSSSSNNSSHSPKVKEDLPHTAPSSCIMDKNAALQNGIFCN
S1P4 antag: S1P4 receptor antagonists, primary screen, cell-based | AID 1510, 2009 | Sphingosine 1-phosphate receptor 4 (Homo sapiens), O95977 | hit rate 0.26% among 220,000 | inhibition, % at 4.98 µM | S1P4-expressing cells, antagonist mode, reporter read-out; in the data active means inhibition above about 29%
S1P4 ag: S1P4 receptor agonists, primary screen, cell-based; S1P4-expressing cell line, agonist reporter assay; activation, % at 4.98 µM; hit rate 0.35% among 220,000; Sphingosine 1-phosphate receptor 4 (Homo sapiens), O95977; in the data active means activation above about 11%
S1P4 agonist cf: S1P4 receptor agonists, retest, confirmation, cell-based, high throughput; shares compounds with S1P4 ag; activation, % at 4.98 µM; S1P4 agonist cell-based reporter assay; hit rate 7% among 740; in the data active means activation above about 12%
S1P1 ag: S1P1 receptor agonists, human, counter-screen for S1P4 agonist project, cell-based | shares compounds with S1P4 ag | hit rate 4% among 740 | S1P1 agonist cell-based assay, activation | activation, % at 4.98 µM; in the data active means activation above about 21%
Hits are given with their value; i = inactive; nt = no result shown. Most compounds without a hit are left out; they make up all but 1.3% or so of the library.

SMILES	GALR2 blocker	GALR2 agonist	S1P3 antagonist	S1P4 antag	S1P4 ag	S1P4 agonist cf	S1P1 ag
O=C(CCSc1ccccc1)NCc1cccnc1	i	i	i	i	11	i	i
Cc1cc2cc3c(cc2nc1SCC(=O)O)CCC3	nt	nt	i	i	43	i	i
CN(C)C=Nc1nonc1-c1ccc(Cl)cc1	nt	nt	i	i	i	nt	nt
Cc1ccc(-c2cc(C(=O)NCc3cccnc3)no2)cc1	i	i	i	i	i	nt	nt
O=C(NNC(=S)NC1CCCCC1)c1sc2ccccc2c1Cl	i	i	i	i	i	nt	nt
CCOC(=O)CS(=O)(=O)c1ccc(C(F)(F)F)cn1	i	i	nt	i	i	nt	nt
Cc1cc(C)nc(SCc2nnc(SCC(=O)O)n2-c2ccccc2)n1	nt	nt	i	i	14.0	i	i
COC(=O)[C@@H](NC(=O)CCc1nnc(-c2ccsc2)o1)C(C)C	nt	nt	i	i	i	nt	nt
COc1cc(C(=O)NCc2nnc(SCC(=O)Nc3nccs3)o2)cc(OC)c1OC	nt	nt	i	i	13	i	i
CCC(=O)OCCNc1cc(Sc2nc3ccccc3s2)c2nonc2c1[N+](=O)[O-]	i	i	nt	i	i	nt	nt
CN(Cc1ccccc1)c1nnc(N)s1	i	i	i	i	13.4	i	i
O=C(NNC(=S)Nc1ccccc1C(F)(F)F)C1CC1	nt	nt	i	i	i	nt	nt
Cc1ccc(C(N)=S)c(C)c1	i	i	i	i	17	i	i
O=c1[nH][nH]c2cc(=O)n(-c3cccc(C(F)(F)F)c3)nc12	nt	nt	i	i	i	nt	nt
O=C(Nc1cccc(C(F)(F)F)c1)NC1CCCCC1	i	i	nt	i	i	nt	nt
O=C(O)c1ccc(N/N=C/c2ccc(-c3ccccc3Cl)o2)cc1	nt	nt	i	i	11	i	i
O=C(Nc1ccccc1-c1ccccc1)C1CCCCC1	i	i	i	i	12	i	i
O=S(=O)(c1ccc(N2CCC(c3ccc(Cl)cc3)=N2)cc1)N(CCO)CCO	i	89.5	nt	i	21.5	21.1	68.8
CNCc1c(C)nn(-c2ccccc2)c1C	nt	nt	i	i	34	i	i
CSCC[C@H](Nc1ncnc2sc(C)c(C)c12)C(=O)O	i	i	nt	i	i	nt	nt
COc1ccc(OC)c(/C=N/NC(=O)CCc2ccc(O)c(O)c2)c1	i	i	i	i	i	nt	nt
Cc1ccc(S(C)(=O)=NC(=O)c2cc(C)on2)cc1 (stereo not drawn)	nt	nt	i	i	i	nt	nt
O=C(N/N=C\c1ccccc1)c1ccccc1-n1cccc1	nt	nt	i	i	i	nt	nt
Cc1ccc(OCCOc2ccc(Cl)cc2Cl)c([N+](=O)[O-])n1	i	i	i	i	102	80	i
Cc1ccc(N=Cc2nc(-c3ccc(C)cc3)oc2O)cc1	nt	nt	i	i	15	i	i
SMILES	GALR2 blocker	GALR2 agonist	S1P3 antagonist	S1P4 antag	S1P4 ag	S1P4 agonist cf	S1P1 ag
Cc1ccc(OCCn2cc(/C=C3\C(=O)NN(c4ccccc4)C3=O)c3ccccc32)cc1	i	i	i	i	14	i	i
Nc1n[nH]c2cc(=O)n(-c3cccc(C(F)(F)F)c3)nc12	nt	nt	i	i	65	i	i
CSc1ncccc1C(=O)OCC(=O)Nc1ccc(S(=O)(=O)N2CCCC2)cc1	i	i	i	i	58	i	i
O=C(COC(=O)CCSc1ccccc1)Nc1ccc(F)cc1Cl	i	i	i	i	31.0	i	i
Cc1ccc(C(=O)NC(=S)NCC2CCCO2)cc1[N+](=O)[O-] (stereo not drawn)	nt	nt	i	i	i	nt	nt
O=C(CN1CCCc2ccccc21)NCCc1ccc(Cl)cc1	nt	nt	i	i	i	nt	nt
CN(Cc1ccccc1)C(=O)c1nc2ccccn2c1CN1CCC(N2CCOCC2)CC1	nt	nt	i	i	i	nt	nt
COCCCNC(=O)CCn1c(=O)c2ccccc2n(CC(=O)NCCC2=CCCCC2)c1=O	nt	nt	i	i	i	nt	nt
C/C(=N\Nc1ccc2nncn2n1)c1cccs1	nt	nt	i	i	i	nt	nt
C#Cc1cccc(-n2nnc(C(C)=O)c2C)c1	nt	nt	i	i	68	i	i
CCOc1ccc(C(=O)NCC(c2cccs2)N(C)C)cc1 (stereo not drawn)	i	i	i	i	15	i	i
O=C(CCn1c(=O)sc2ccccc21)NC1=NCCS1	i	i	nt	i	i	nt	nt
O=C(Nc1ccc2oc(-c3ccncc3)nc2c1)c1ccc(F)cc1	nt	nt	i	i	20	i	i
Nc1nnc(SCC(=O)OCC(=O)Nc2ccc(Br)cc2)s1	i	i	i	i	61.7	i	i
Cc1cc(C(=O)NCc2cccnc2)no1	i	i	i	i	11.3	i	i
COc1ccc(Cl)cc1C(=O)Nn1cnc2ccccc2c1=O	i	i	i	i	137	i	i
O=C(CSc1nnc(CNC(=O)c2cccs2)o1)Nc1ccccc1	nt	nt	i	i	12	i	i
Cc1nc2ccc(S(=O)(=O)Nc3ccc(-c4nc5cccnc5s4)cc3)cc2s1	i	i	i	i	i	nt	nt
COc1ccc(Br)cc1/C=C\C(=O)NCc1cccnc1	nt	nt	i	i	i	nt	nt
O=C(NCC(c1ccco1)N1CCN(c2ccccc2F)CC1)OCc1ccccc1 (stereo not drawn)	i	i	i	i	33	i	i
O=c1c2[nH]c3ccc(F)cc3c2ncn1CC1CCCO1 (stereo not drawn)	nt	nt	i	i	38	i	i
Cc1cccc(N2C(=O)CC(n3ccnc3)C2=O)c1C (stereo not drawn)	nt	nt	i	i	i	nt	nt
COc1ccc(CC2(CO)CCN(Cc3cnn(C)c3C)CC2)cc1	nt	nt	i	i	17	i	i
CCCN(CCC)S(=O)(=O)c1ccc(N2CCCC2=O)c([N+](=O)[O-])c1	i	i	i	i	i	nt	nt
O=C(Cn1nnc2ccccc21)NNC(=O)c1ccccc1	nt	nt	i	i	i	nt	nt
SMILES	GALR2 blocker	GALR2 agonist	S1P3 antagonist	S1P4 antag	S1P4 ag	S1P4 agonist cf	S1P1 ag
O=C(O)c1ccc2c(c1)C(=O)N(N1C(=O)c3ccccc3C1=O)C2=O	i	i	i	i	i	nt	nt
CCN(CC)CCC(C)OC(=O)c1ccc(O)cc1O (stereo not drawn)	nt	nt	i	i	i	nt	nt
COc1ccc(S(=O)(=O)N2c3ccccc3OCC2C)cc1 (stereo not drawn)	nt	nt	i	i	15	i	i
CC(C)c1cc(C(=O)OCC(=O)NC(=O)NCc2ccco2)c(O)c(C(C)C)c1	nt	nt	i	i	44	36	i
COc1ccc(-c2nnn(CC(=O)N(CCO)C(C(=O)NC3CCCC3)c3ccncc3)n2)cc1 (stereo not drawn)	nt	nt	i	i	76.1	i	i
COc1ccccc1N=c1oc2cc(O)ccc2cc1C(=O)NCC1CCCO1 (stereo not drawn)	i	29	i	i	38	i	i
COC(=O)COc1ccc(S(=O)(=O)N2CCN(c3ccccc3)CC2)cc1	nt	nt	i	i	i	nt	nt
